HP1b chromo inh: inhibitors of HP1-beta chromodomain binding to methylated histone tails | hit rate 0.56% among 390,000 | AlphaScreen HP1-beta / biotin-H3K9me3 peptide binding | Potency, µM (doses to about 114 µM), usual class: inhibitors | P83916; also: nearly all actives have a fitted effect of over 70% in size
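HP1-beta protein (50 nM final) preincubated 30 min at room temperature with biotinylated H3(1-18)K9me3 peptide (50 nM) in PBS pH 7.4, 0.01% Tween-20, then compound added for 30 min. AlphaScreen streptavidin donor/nickel chelate acceptor beads (10 ug/mL final), 30 min dark, luminescence read.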
G9a inh: blocks human histone lysine methyltransferase G9a | Q96KQ7 | G9a H3K9 monomethylation, AlphaScreen, 2 h | Potency, µM (highest dose often 102 µM), most hits filed as inhibitors | hit rate 8.8% among 350,000; also: nearly all actives have a fitted effect of over 75% in size
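Quantitative HTS format: methyltransferase activity on a biotin-tagged H3K9 peptide is measured by AlphaScreen, using a rabbit anti-monomethyl-H3K9 antibody with streptavidin donor and anti-IgG acceptor beads. Final levels are 20 nM enzyme, 500 nM peptide, 20 uM SAM; 2 h RT.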
BAZ2B inh: inhibitors of human BAZ2B bromodomain | Q9UIF8 | AlphaScreen BAZ2B-H3K14Ac peptide displacement | Potency, µM (highest dose often 114 µM), usual class: inhibitors | hit rate 4.4% among 360,000; also: nearly all actives have a fitted effect of over 60% in size
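Inhibition is scored as reduced AlphaScreen emission. The BAZ2B/b-H3(5-23)K14Ac complex (50 nM each) in PBS pH 7.4, 0.01% Tween-20 meets compound (up to 110 uM) for 30 min at RT before bead addition.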
JMJD2A Tudor inh: inhibitors of human JMJD2A Tudor domain. Potency, µM (titrated, usually from 114 µM), actives largely listed as inhibitors. O75164. AlphaScreen JMJD2A-Tudor / H3K4me3 peptide binding. hit rate 4.4% among 390,000. AID 504339; also: nearly all actives have a fitted effect of over 50% in size
Sfp PPTase inh: blocks B. subtilis Sfp PPTase activity; Q9F4F7; Biochemical Sfp PPTase activity, qHTS; Potency, µM, actives largely listed as inhibitors; hit rate 3.5% among 310,000;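 also: the enzyme is Sfp with the accession as filed and its product quenches rhodamine fluorescence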
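Fluorescence-quenching assay: 15 nM Sfp-PPTase preincubated 15 min at room temperature with compound, then 5 uM rhodamine-CoA and 12.5 uM BHQ-2-labelled YbbR peptide added. Fluorescence (ex 525/em 598 nm) read at start and after 30 min; difference gives rate.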
A number is an active result; i = inactive; ? = inconclusive; nt = not tested or not shown; [ ] = dose if it differs, or a comment. Shown are actives, neighbours in structure and some others; about 12% of the full set was active somewhere. Calls follow the shape of the dose curve; as a rule, active = well fitted curve in the direction sought with a large enough effect; inconclusive = small, poorly fitted or top-dose-only effect, or another doubt; inactive = no such curve, though single readings can be large; an effect the other way counts as inactive or inconclusive.

SMILES	HP1b chromo inh	G9a inh	BAZ2B inh	JMJD2A Tudor inh	Sfp PPTase inh
CN(C1CCCCC1)S(=O)(=O)c1ccc2c(c1)c(=O)c(C(=O)N1CCc3ccccc3C1)cn2C	i	i	i	i	i
COc1ccc(/C=C/C(=O)NC(=S)Nc2ccc(S(=O)(=O)Nc3cc(C)on3)cc2)cc1	i	39.8µM	i	i	i
O=C(Cn1nc(-c2ccc(Cl)cc2)ccc1=O)NCC1CCCO1 (configuration not stated)	i	i	i	i	i
CCc1ccc(C2C3=C(CC(C)(C)CC3=O)Nc3c2c(=O)[nH]c2nc(C)nn32)cc1 (configuration not stated)	i	i	i	i	i
Clc1ccc(-c2nc3ncccn3c2Nc2ccc3c(c2)OCCO3)cc1	i	i	i	i	i
Cc1nc(NC(=O)c2ccccc2)sc1-c1csc(NCc2ccccc2)n1	i	39.8µM	?	?	i
O=C(NCc1ccco1)c1cccc(Nc2nc3ccc(Br)cc3[nH]2)c1	i	?	i	?	i
CCOC(=O)CN=C1CC(C)(C)CC2=C1Sc1ncnc(N(C)C)c1N2	i	4.47µM	?	?	10µM
O=C(NCc1ccco1)/C(=C\c1ccco1)NC(=O)c1ccc(Br)o1	i	i[12.7 µM]	i	i	89µM
O=c1cnnc(N/N=C/c2ccc3c(c2)OCO3)[nH]1	i	45µM	i	i[11.4 µM]	?
O=C(NCC1CCCO1)C(c1ccc(F)cc1)N(CC1CCCO1)C(=O)c1ccc(-c2ccccc2)[nH]1 (configuration not stated)	i	nt	39.8µM	i	i
O=C1NC(Cc2ccccc2)c2nc3ccc(Cl)cc3c(=O)n2-c2ccc(Cl)cc21 (configuration not stated)	nt	i[2.33 µM]	i	nt	nt
CCN(CC)c1ccc(/C=C/C(=O)c2cccnc2)cc1	i	i	?	?	i
CC(CS(=O)(=O)c1cccc2cccnc12)N1CCCCC1 (configuration not stated)	i	25µM	i	i	i
COc1ccc(-n2c(SCC(=O)Nc3ccc(C(N)=O)cc3)nc3ccccc3c2=O)cc1OC	i	50µM	i	i	i
OCCN(CCO)c1ccc(C(c2ccc(Cl)cc2)c2ccc(N(CCO)CCO)cc2Cl)c(Cl)c1	i	?	?	?	i
Cc1ccccc1C(=O)NNC1=NCCC1	i	2µM	?	1.6µM	i
CCCCCCn1c(=O)[nH]c2nc3cc(N)ccc3nc2c1=O	i	40µM	i	i	?
CCOC(=O)c1cc(-c2ccc(C)cc2)n(CCC(=O)NCCN(C)C)c1C	i	?	50µM	?	i
O=C1C2C3c4ccccc4C(c4ccccc43)C2C(=O)N1c1ccncc1 (configuration not stated)	i	nt	i	i	i
CCn1c(SCC(=O)c2ccc(O)c(O)c2)nnc1-c1ccc(C)cc1	i	i[2.33 µM]	?	28µM	i
Cc1ccc(NCc2nc3ccccc3n2CCOc2ccccc2)cc1	i	2.2µM	22µM	16µM	?
COc1ccc(C(=S)N2CCOCC2)cc1OC(=O)c1cc([N+](=O)[O-])c(C)c([N+](=O)[O-])c1	i	?	i	?	i
CCc1ccc(NC(=O)N(CCN2CCOCC2)C2CCN(C(C)=O)CC2)cc1	i	i	i	i	i
Cc1ccc(NC(=O)c2cc3ccccc3o2)cc1Cl	i	nt	i	i	i
SMILES	HP1b chromo inh	G9a inh	BAZ2B inh	JMJD2A Tudor inh	Sfp PPTase inh
CCCCc1nc2sc3c(c2c(=O)[nH]1)CC(C)(C)OC3	i	nt	nt	i	nt
COc1ccc(C2CC(c3ccccc3)Oc3cc(OC)c(OC)c(OC)c32)cc1 (configuration not stated)	i	nt	nt	i	i
CCC1(c2ccccc2)NC(=O)N(CC(=O)NCCN2C(=O)S/C(=C\c3cccnc3)C2=O)C1=O (configuration not stated)	i	?	i	i	nt
CCc1noc(C)c1C(=O)OCC(=O)N(C)c1c(N)n(Cc2ccccc2)c(=O)[nH]c1=O	i	50.1µM	i	i	nt
COC(=O)c1cn(NC(=O)c2ccc(OC)c(OC)c2)c(=O)c2ccccc12	i	i	i	i	i
CCn1c(SCc2nc3ccccc3s2)nnc1-c1ccccc1	i	?	i	i	i
CC1(C)Cc2c(C#N)c(N3CCCC3)nc(-c3ccco3)c2CO1	nt	35µM	i	nt	18µM
COc1ccc(Cn2c(C(=O)O)c(CNCc3ccc(OC)cc3OC)c3ccc(C)cc32)cc1	i	i	i	i	nt
COc1ccc(CNC(=O)CN(C)S(=O)(=O)c2ccc(Cl)cc2)cc1	i	i	i	i	i
COc1ccc(NC(=O)CN(C)C(=O)c2ccc3[nH]c4c(c3c2)CC(C)CC4)cc1 (configuration not stated)	?	44.7µM	?	?	nt
O=C(O)/C=C/c1cnc2ccccc2c1	i	50µM	i	i	i
CCSc1nc2c(c(=O)[nH]c(=O)n2C)n1C/C=C(/C)Cl	i	?	i	i	i
CS(=O)(=O)NCCNc1ccc(C(F)(F)F)cc1[N+](=O)[O-]	i	i	i	i	i
Cn1c(SCc2ccccc2F)nc2c([nH]c3ccccc32)c1=O	i	i	i	i	nt
